Source: PubChem BioAssay (Broad Institute)
Only a selection was taken, and hits are over-represented in it overall.
BL2 CD40 inh – CD40 pathway inhibition in BL2 cells | BL2 NF-kB luciferase reporter, CD40L-induced, 4 h | 83,000 compounds, 0.94% hits | AID 1053188 | inhibition, % at 10 µM;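 active = mean inhibition of at least 50% with a set share of replicates also reaching that level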;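 note: 0% = neutral control wells and 100% = IKK inhibitor VII at 50 µM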
* hit, by the source's call; ! = not active in a repeat; [ ] = remark or other dose.

SMILES	BL2 CD40 inh
CS(=O)(=O)N1[C@H](C#N)[C@H](c2ccccc2-c2ccccc2F)[C@@H]1CO	-9[25 µM]
CN1C(=O)c2cc(NC(=O)Nc3ccccc3Cl)ccc2OC[C@H]2O[C@H](CC(=O)O)CC[C@@H]21	-11[25 µM]
N#C[C@H]1[C@@H](c2ccc(C#CC3CCCCC3)cc2)[C@H](CO)N1C(=O)Cc1ccccn1	0
CC=Cc1ccc2n(c1=O)C[C@@H]1[C@@H](CO)[C@H](C(=O)N3CCOCC3)N(Cc3ccccc3)[C@H]21 (mixture of isomers)	1[25 µM]
O=C(OCC(=O)N1CCN(c2ccccc2)CC1)c1ccccc1OC(F)F	-11
CC(C)NC(=O)N(C)C[C@@H]1OCCCC[C@H](C)Oc2ccc(NC(=O)NC3CCCCC3)cc2C(=O)N([C@@H](C)CO)C[C@H]1C	2
COC(=O)c1ccccc1-c1c2ccc(=N)cc-2oc2cc(N)ccc12	49*
CN1c2ccc(-c3cccc(F)c3)cc2[C@@H]2[C@@H](CCN2S(=O)(=O)c2cccc(F)c2)[C@@H]1CO	4
O=C1c2cccc3c([N+](=O)[O-])ccc(c23)C(=O)N1Cc1cccnc1	84*
CCCNC(=O)C[C@H]1CC[C@@H]2[C@H](COC[C@H](O)CN2C(=O)c2ccc(F)cc2)O1	-14[25 µM]
COc1ccc2[nH]c(=O)c3c(c2c1)OC(C)(C)C=C3	38*
COc1ccc(S(=O)(=O)N(C)C[C@H]2Oc3ccc(NC(=O)CCN4CCOCC4)cc3CC(=O)N([C@@H](C)CO)C[C@@H]2C)cc1	-7[25 µM]
O=C(Nc1cc(F)ccc1F)N1CC(=O)N2[C@H](CO)[C@@H](c3ccc(/C=C/c4ccccc4)cc3)[C@@H]2C1	-11[25 µM]
NCc1c(O)ccc2ccccc12	-3
CC(=O)N(C)C[C@@H]1Oc2c(NS(C)(=O)=O)cccc2C(=O)N(C)C[C@H]1C	3
Cc1cc(C)nc(Sc2ncnc(N)c2[N+](=O)[O-])n1	82*
COc1cccc(CN2[C@@H](CO)[C@H](c3ccccc3)C23CN(C(=O)C2CCCC2)C3)c1	0
CCCCCCCN1N=C(C)C(C(=O)c2ccccc2)C1=O (centres undefined)	11
O=C(Nc1ccccc1)N1C[C@H]2[C@@H](c3ccccc31)[C@H](CO)N2Cc1ccccc1	-15[25 µM]
N#C[C@@H]1[C@H](c2ccc(C#Cc3ccc(F)cc3)cc2)[C@@H](CO)N1C(=O)C1CCC1	90*[25 µM]
CCC(C)NS(=O)(=O)c1ccc(NC(C)=O)cc1 (centres undefined)	8
CC(C)NC(=O)N1[C@@H](C#N)[C@H](c2ccc(C#CC3CCCCC3)cc2)[C@@H]1CO	17
CNC[C@@H]1Oc2ccc(NC(C)=O)cc2CC(=O)N(C)C[C@H]1C	-2
O=C(COc1ccccc1)c1ccccc1	-9
Cc1ccsc1C(=O)OCC(=O)c1cc(C)n(C)c1C	62*
SMILES	BL2 CD40 inh
C[C@H]1CN([C@@H](C)CO)C(=O)c2ccccc2-c2ccccc2CO[C@H]1CN(C)Cc1ccc(O)cc1	-4
Cc1ccc(/C=C/c2nc3ccccc3s2)s1	75*
COC(=O)[C@H]1[C@H](CO)[C@H]2Cn3c(ccc(C4=CCCC4)c3=O)[C@H]2N1CC1CCOCC1	4[25 µM]
CO[C@H]1CC[C@@H]2CCOc3c(C#N)cccc3C(=O)N(C)C[C@H](OC)[C@@H](C)C(=O)N(C)C[C@@H]1O2	-2[25 µM]
CCOC(=O)c1[nH]c(=S)n(-c2ccccc2)c1C(=O)OCC	22
C=C(CN(C)C)C(=O)c1cc(C)ccc1C	91*
COc1cccc(C#Cc2ccc([C@H]3[C@@H](C#N)N(C(=O)C4CCCC4)[C@@H]3CO)cc2)c1	77*
C[C@@H]1CN([C@H](C)CO)C(=O)c2cc(NC(=O)Nc3cccc4ccccc34)ccc2O[C@@H](C)CCCCO[C@@H]1CN(C)Cc1ccc(C(F)(F)F)cc1	32[25 µM]
C[C@H](CO)N1C[C@H](C)[C@H](CN(C)C(=O)C2CCCCC2)OCc2cn(nn2)CCCC1=O	-6
C[C@H](NC(=O)[C@H]1[C@H](CO)[C@H]2Cn3c(ccc(C4=CCCC4)c3=O)[C@@H]1N2C(=O)C1CC1)c1ccccc1	0[25 µM]
Nc1ncnc(Sc2ncccn2)c1[N+](=O)[O-]	84*
CCN(CC(=O)Nc1ccc(NC(C)=O)cc1)C(=O)C1CCCC1	1
Cc1sc2ccccc2[n+]1CC(=O)O	-11
C/C=C/c1ccc([C@H]2[C@@H](CO)N(C(=O)NCCC)[C@@H]2CNC(=O)C2CCC2)cc1	0
CN(C)C(=O)c1ccc(-c2ccc3c(c2)[C@@H]2[C@@H](CCN2C(=O)C2CCCCC2)[C@@H](CO)N3C)cc1	-4
CN1C(=O)c2cc(NC(=O)C3CC3)ccc2OC[C@H]2O[C@@H](CC(=O)NCc3ccccc3F)CC[C@@H]21	2
COCC(=O)N1CC2(CCN(C(=O)c3cccnc3)CC2)c2c([nH]c3cc(OC)ccc23)[C@H]1CO	-13[25 µM]
CC(C)COC(=O)N(C)C[C@H]1OCc2ccccc2-c2ccccc2C(=O)N([C@H](C)CO)C[C@@H]1C	-10[25 µM]
O=C1Nc2ccccc2CCc2ccccc21	3
CO[C@@H]1CN(C)C(=O)c2cc(NC(=O)C3CCCC3)ccc2OC[C@@H](C)N(C)C[C@@H]1C	6
OC1CC2CCC(C1)N2CCCN1c2ccccc2Sc2ccc(Cl)cc21 (centres undefined)	54*
COc1ccc(Cl)cc1N(C(C)C(=O)O)S(C)(=O)=O (centres undefined)	-1
OC(CCN1CCCCC1)c1ccc(-c2ccccc2)cc1 (centres undefined)	57*
CCc1nnc(NC(=O)C2CCCN(C(=O)c3ccc(Cl)cc3)C2)s1 (centres undefined)	-40
O=C(C[C@H]1C[C@@H]2c3cc(NC(=O)Nc4ccccc4F)ccc3O[C@@H]2[C@@H](CO)O1)NCc1ccccn1	-5[25 µM]
SMILES	BL2 CD40 inh
COc1ccc(-c2ccc3c(c2)[C@H]2[C@H](CCN2C(=O)Cc2ccccc2)[C@H](CO)N3C)cc1	12[25 µM]
CN(C)C(=O)c1cccc(-c2ccc([C@H]3[C@@H](C#N)N(C(=O)C4CC4)[C@@H]3CO)cc2)c1	0
CN(C)c1ccc2c(c1)[C@H]1C[C@H](CC(=O)O)O[C@@H](CO)[C@H]1O2	2[25 µM]
Nc1ccc(-c2cccc3c(=O)cc(N4CCOCC4)oc23)cc1	58*[25 µM]
N#Cc1ccc(-c2ccc(C3[C@@H]4CN(C(=O)C5CCC5)C[C@H]3N4)cc2)cc1 (some centres undefined)	44
Cc1ccc(-c2cc(C(=O)N3CCOCC3)c3ccccc3n2)o1	-11
O=C(C[C@@H]1C[C@H]2c3cc(NC(=O)C4CCOCC4)ccc3O[C@H]2[C@H](CO)O1)NCc1ccc(Oc2ccccc2)cc1	6[25 µM]
COc1cccc(NC(=O)N2[C@@H]3CNC[C@H]2C3c2ccc(/C=C/c3ccccc3)cc2)c1 (some centres undefined)	60*!
Cc1ccc(Cn2c(C)c3cnn(CC(=O)NC4CCCC4)c(=O)c3c2C)cc1	-11
CCOC(=O)/C=C/S(=O)(=O)c1ccc(NC(C)=O)cc1	110*
O=c1[nH]c(=O)n(C2CC(O)C(CO)O2)cc1Br (centres undefined)	-10
CCCC#Cc1ccc([C@@H]2[C@H]3CN(C(=O)c4cccnc4)CC(=O)N3[C@H]2CO)cc1	-11[25 µM]
C[C@@H]1CN([C@@H](C)CO)C(=O)c2cc(NC(=O)Nc3ccc4c(c3)OCO4)ccc2O[C@@H](C)CCCCO[C@@H]1CN(C)C(=O)CCCN(C)C	-13[25 µM]
COc1cccc(CN(C)C[C@H]2OCc3ccccc3-c3c(n(C)c4ccccc34)C(=O)N([C@H](C)CO)C[C@@H]2C)c1	19
COc1cccc(NC(=O)N2[C@@H]3CNC[C@H]2C3c2ccc(-c3ccccc3)cc2)c1 (some centres undefined)	-19
CCc1cnc(N2[C@@H](C#N)[C@H](c3ccc(C#CCC4CCCC4)cc3)[C@@H]2CO)s1	19[25 µM]
COc1cc2oc(-c3ccc(O)cc3)cc(=O)c2c(OC)c1O	-18
N#C[C@H]1[C@@H](c2ccc(C#Cc3ccc(F)cc3)cc2)[C@H](CO)N1C(=O)C1CCC1	6[25 µM]
